According to PubChem BioAssay (NCATS):
Results filed as inconclusive are left out. Activity calls are given as the source filed them. Unless noted, calls follow the shape of the dose curve; as a rule, active = well fitted curve in either direction with a large enough effect (not every such curve was filed as active); inconclusive = small, poorly fitted or top-dose-only effect, or another doubt; inactive = flat fitted curve, though single readings scatter.

Key:
[1] = AP1 Signaling Pathway (AID 357);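 also: ME-180 reporter cells stimulated with EGF at its EC50 level; % is scaled to controls: 0 for no effect and ±100 for the full control effect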
Summary of the method: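 Titration-series screen for positive or negative modulators of EC50 EGF-induced signaling in ME-180 cells carrying an AP-1-driven beta-lactamase reporter. After 5 hours at 37 degrees Celsius, CCF4 460nm/530nm emission ratio gave %Activity; AC50 values derived.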

[2] = NFAT Signaling Pathway (AID 444); settings: Jurkat NFAT-bla M1, carbachol, beta-lactamase ratio, 5 h; at 17.2 µM (top of the series) unless noted;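 also: carbachol stimulus at about its EC50 of 1 µM final; % is scaled to controls: 0 for no effect and ±100 for the full control effect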
Summary of the method: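 Read-out: CCF4 FRET ratio (460 nm/530 nm) after 1 h RT dye loading, used for %activity and AC50 from titration series. Cells: Jurkat NFAT-β-lactamase/M1 line, treated with compound plus 1 uM carbachol for 5 h, 37 °C.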

[3] = Stat Signaling Pathway (AID 446);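 also: ME-180 cervical cancer cells given 40 pM IL-6 alongside compound; SIE-controlled beta-lactamase reporter measured as 460/530 nm FRET emission ratio; % is scaled to controls: 0 for no effect and ±100 for the full control effect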
Summary of the method: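 Reporter line: ME-180 cervical carcinoma, SIE-beta-lactamase. Treatment: compound with 40 pM IL-6, 5 hrs, 37 C, in low-serum OPTI-MEM with 10 mM HEPES pH 7.3. Detection: 460/530 nm fluorescence.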

[4] = target: Glucocorticoid receptor (Homo sapiens) (UniProt P04150); test: GR-GFP Redistribution (AID 450;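 active = compounds whose dose series gives a full or clear partial fitted curve of increased nuclear translocation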; also: potency is read from the fitted curve at half-maximal effect); settings: U2OS GR-GFP nuclear translocation, laser cytometry, 2 h
[5] = target: Glucocorticoid receptor (Homo sapiens) (UniProt P04150); test: GR-EFC Redistribution (AID 451; calls by dose curve; also: potency is read from the fitted curve at half-maximal effect); settings: CHO-K1 GR-EFC translocation, beta-gal luminescence, 2 h
Summary of the method: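 Translocation of GR-ED fusion to nuclear EA restores b-gal, read by luminescence after 1 h room-temperature detection. Engineered CHO-K1 biosensor cells, 1,000/well, exposed 2 h at 37 C to titrations up to 46 uM final.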

[6] = target: 3',5'-cyclic-AMP phosphodiesterase 4B (Homo sapiens) (UniProt Q07343); test: qHTS Assay for Inhibitors of PDE-IV (AID 607; active = well fitted activation curve with a large enough effect in the main read-out, with a control signal flat, not every such curve was filed as active; also: % of control where 0% means no effect)
Summary of the method: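 Cell-based read-out of cAMP via a modified cyclic nucleotide-gated channel and membrane potential dye (535/590 nm) in HEK293 cells expressing PDE4 endogenously. Compounds tested up to 22.9 uM final; 100 uM RO 20-1724 reference.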

[7] = qHTS Assay for Lipid Storage Modulators (AID 1519; calls by dose curve); settings: Drosophila S3 cells, BODIPY lipid droplet/cell ratio, laser cytometry, cells loaded with oleic acid; for activity change, negative = inhibition: at 25.7 µM (top of the series)
Summary of the method: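 Cells seeded at 5,000 per well were treated with compounds over a concentration series and loaded with oleic acid (400 uM, as added). Lipid droplet fluorescence (488 nm excitation, 500-530 nm channel) was read by laser-scanning cytometry and normalized to 20 uM Triacsin C.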

[8] = target: Ubiquitin carboxyl-terminal hydrolase 1 (Homo sapiens) (UniProt O94782); test: Inhibitors of USP1/UAF1: Pilot qHTS (AID 504865; active = well fitted curve in the direction sought with a large enough effect; an effect the other way counts as inactive or inconclusive;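 also: rhodamine fluorescence freed from ubiquitin-rhodamine substrate followed over time; top concentration of the series differs between compounds; % is scaled to controls: 0 for no effect and ±100 for the full control effect; nearly all actives have a fitted effect of over 35% in size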)
Summary of the method: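 1nM USP1/UAF1 + cpd, 15 min RT; start w/ Ub-Rho 150nM final; kinetic FL 480/540 nm, 6 reads q60 s. Buffer 50mM HEPES pH 7.8, 0.5mM EDTA, 1mM TCEP, 0.01% Tween-20, 0.1 mg/ml BSA.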

[9] = target: Mitogen-activated protein kinase 10 (Mus musculus) (UniProt Q61831); test: JNK3 AlphaScreen Assay (AID 530);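 also: kinase came from lysate of stimulated human HepG2 cells; signal reports phosphorylation of biotinylated GST-cJun 1-79 at Ser73 with 10 µM ATP; % is scaled to controls: 0 for no effect and ±100 for the full control effect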
Summary of the method: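 Room-temperature AlphaScreen kinase assay; pre-activated HepG2 lysate as JNK3 source, biotin-GST-cJun(1-79) substrate, 10 uM ATP, compound 15 min preincubation.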

[10] = target: Luciferin 4-monooxygenase (Photinus pyralis) (UniProt P08659); test: Biochemical firefly luciferase enzyme assay for NPC (AID 624030; active = well fitted curve in the direction sought with a large enough effect; an effect the other way counts as inactive or inconclusive;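 also: purified P. pyralis luciferase at 10 nM with luciferin and ATP substrate; 0% = DMSO and -100% = full luciferase inhibition by PTC124 control; nearly all actives have a fitted effect of over 70% in size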)
Summary of the method: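 Direct inhibition of firefly luciferase enzyme (10 nM final, 50 mM Tris Acetate) assessed by luminescence within 5 minutes. Percent activity scaled between DMSO and PTC124 positive control, with concentration-effect curves classified by fit quality and response.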

[11] = S16 Schwann cell viability assay (CellTiter-Glo assay) (AID 624031; active = well fitted curve in the direction sought with a large enough effect; an effect the other way counts as inactive or inconclusive;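 also: cellular ATP luminescence as a viability measure; plate controls were DMSO-treated cells for no effect and cell-free wells for full effect; nearly all actives have a fitted effect of over 70% in size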)
Summary of the method: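 Untransfected S16 rat Schwann cells; compound 24 h, 37 °C/5% CO2; CellTiter-Glo ATP luminescence. % activity vs no-cell wells and DMSO controls (0%); concentration-effect curves classed by r2, response magnitude, activity.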

[12] = qHTS profiling for inhibitors of Plasmodium falciparum proliferation (AID 504749; active = well fitted curve in the direction sought with a large enough effect; an effect the other way counts as inactive or inconclusive;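 also: 0% = DMSO vehicle and full inhibition = artemisinin control; nearly all actives have a fitted effect of over 60% in size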); settings: P. falciparum in erythrocytes, SYBR Green DNA, 72 h, at 12.8 µM (top of the series)
Summary of the method: (§1)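 Three-day growth assay of blood-stage parasites in erythrocytes (0.3% parasitemia, 2.5% hematocrit) at 37 C, 5% CO2, quantified by SYBR Green DNA staining after overnight detergent lysis.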

C2A = test: as above; settings: P. falciparum in erythrocytes, SYBR Green DNA, 72 h; series mostly up to 12.8 µM
Summary of the method: as §1

CP191 = test: as above; settings: P. falciparum in erythrocytes, SYBR Green DNA, 72 h; series mostly up to 12.8 µM
Summary of the method: as §1

CP247 = test: as above; settings: P. falciparum in erythrocytes, SYBR Green DNA, 72 h; series mostly up to 12.8 µM
Summary of the method: as §1

CP250 = test: as above; settings: P. falciparum in erythrocytes, SYBR Green DNA, 72 h; series mostly up to 12.8 µM
Summary of the method: as §1

CP256 = test: as above; settings: P. falciparum in erythrocytes, SYBR Green DNA, 72 h; series mostly up to 12.8 µM
Summary of the method: as §1

FAB9 = test: as above; settings: P. falciparum in erythrocytes, SYBR Green DNA, 72 h; series mostly up to 12.8 µM
Summary of the method: as §1

JCK = test: as above; settings: P. falciparum in erythrocytes, SYBR Green DNA, 72 h; series mostly up to 12.8 µM
Summary of the method: as §1

PC49 = test: as above; settings: P. falciparum in erythrocytes, SYBR Green DNA, 72 h; series mostly up to 12.8 µM
Summary of the method: as §1

[13] = measured here: cell count channel max response
[14] = measured here: lipid channel max response

Sequence of Ubiquitin carboxyl-terminal hydrolase 1 (Homo sapiens) (O94782 whole entry, looked up): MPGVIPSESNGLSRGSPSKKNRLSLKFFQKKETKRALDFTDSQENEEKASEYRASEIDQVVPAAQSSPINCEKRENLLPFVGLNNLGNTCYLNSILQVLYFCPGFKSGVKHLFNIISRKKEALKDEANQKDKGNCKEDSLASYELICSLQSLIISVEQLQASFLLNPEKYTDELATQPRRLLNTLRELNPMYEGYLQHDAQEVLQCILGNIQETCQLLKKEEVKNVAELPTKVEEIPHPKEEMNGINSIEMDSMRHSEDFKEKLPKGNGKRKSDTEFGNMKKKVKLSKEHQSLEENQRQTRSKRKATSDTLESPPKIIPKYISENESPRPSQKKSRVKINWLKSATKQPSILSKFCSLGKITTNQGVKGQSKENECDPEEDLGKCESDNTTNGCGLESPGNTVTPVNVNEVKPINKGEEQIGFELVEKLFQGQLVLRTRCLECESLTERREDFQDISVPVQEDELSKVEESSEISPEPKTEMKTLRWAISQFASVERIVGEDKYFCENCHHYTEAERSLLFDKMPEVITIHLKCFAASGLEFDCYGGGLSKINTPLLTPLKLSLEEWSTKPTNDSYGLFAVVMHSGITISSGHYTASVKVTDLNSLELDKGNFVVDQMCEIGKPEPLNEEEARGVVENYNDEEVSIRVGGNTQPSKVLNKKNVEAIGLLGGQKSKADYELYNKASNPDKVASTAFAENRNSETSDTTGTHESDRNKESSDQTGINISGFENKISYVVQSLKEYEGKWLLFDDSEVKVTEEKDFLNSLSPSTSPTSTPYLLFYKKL
Sequence of Glucocorticoid receptor (Homo sapiens) (P04150 whole entry, looked up, the tested form may be a part): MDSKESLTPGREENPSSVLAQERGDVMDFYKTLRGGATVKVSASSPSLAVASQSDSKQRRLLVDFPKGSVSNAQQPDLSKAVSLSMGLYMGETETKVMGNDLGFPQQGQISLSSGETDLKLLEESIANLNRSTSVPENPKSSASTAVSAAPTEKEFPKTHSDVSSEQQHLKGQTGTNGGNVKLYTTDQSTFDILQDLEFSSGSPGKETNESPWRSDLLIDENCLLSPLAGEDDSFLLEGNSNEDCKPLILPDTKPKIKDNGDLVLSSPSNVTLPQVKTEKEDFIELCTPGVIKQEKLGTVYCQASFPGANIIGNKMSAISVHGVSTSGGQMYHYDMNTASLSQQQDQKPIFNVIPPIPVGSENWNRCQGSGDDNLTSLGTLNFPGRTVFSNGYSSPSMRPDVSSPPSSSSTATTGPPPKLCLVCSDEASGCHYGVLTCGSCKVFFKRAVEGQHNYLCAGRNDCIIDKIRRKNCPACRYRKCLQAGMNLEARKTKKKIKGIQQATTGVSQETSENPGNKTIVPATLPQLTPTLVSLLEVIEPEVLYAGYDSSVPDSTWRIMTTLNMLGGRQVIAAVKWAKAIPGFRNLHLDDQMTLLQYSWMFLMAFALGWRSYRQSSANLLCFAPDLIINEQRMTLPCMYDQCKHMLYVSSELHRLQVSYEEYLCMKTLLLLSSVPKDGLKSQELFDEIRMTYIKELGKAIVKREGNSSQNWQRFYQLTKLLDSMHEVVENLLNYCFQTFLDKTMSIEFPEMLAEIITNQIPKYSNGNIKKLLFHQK
Sequence of 3',5'-cyclic-AMP phosphodiesterase 4B (Homo sapiens) (Q07343 whole entry, looked up): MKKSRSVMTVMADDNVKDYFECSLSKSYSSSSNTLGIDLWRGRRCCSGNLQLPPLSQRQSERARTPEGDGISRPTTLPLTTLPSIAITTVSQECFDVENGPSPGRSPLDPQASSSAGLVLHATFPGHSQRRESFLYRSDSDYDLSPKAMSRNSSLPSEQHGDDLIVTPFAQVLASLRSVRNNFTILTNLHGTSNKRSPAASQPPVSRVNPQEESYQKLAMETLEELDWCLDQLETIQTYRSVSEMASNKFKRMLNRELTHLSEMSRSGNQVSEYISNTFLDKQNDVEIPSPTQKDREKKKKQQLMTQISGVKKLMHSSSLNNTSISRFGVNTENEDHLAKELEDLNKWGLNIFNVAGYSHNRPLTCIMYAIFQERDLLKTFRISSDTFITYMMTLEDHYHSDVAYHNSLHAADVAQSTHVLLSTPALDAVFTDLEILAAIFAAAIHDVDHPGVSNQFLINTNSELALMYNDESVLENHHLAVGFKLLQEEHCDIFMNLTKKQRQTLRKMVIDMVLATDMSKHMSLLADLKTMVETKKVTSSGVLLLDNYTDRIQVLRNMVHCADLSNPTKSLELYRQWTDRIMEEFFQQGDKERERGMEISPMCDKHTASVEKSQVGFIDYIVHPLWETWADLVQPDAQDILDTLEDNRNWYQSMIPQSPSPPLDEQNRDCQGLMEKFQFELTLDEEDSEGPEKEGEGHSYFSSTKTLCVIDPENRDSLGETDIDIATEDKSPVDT
Sequence of Luciferin 4-monooxygenase (Photinus pyralis) (P08659 whole entry, looked up): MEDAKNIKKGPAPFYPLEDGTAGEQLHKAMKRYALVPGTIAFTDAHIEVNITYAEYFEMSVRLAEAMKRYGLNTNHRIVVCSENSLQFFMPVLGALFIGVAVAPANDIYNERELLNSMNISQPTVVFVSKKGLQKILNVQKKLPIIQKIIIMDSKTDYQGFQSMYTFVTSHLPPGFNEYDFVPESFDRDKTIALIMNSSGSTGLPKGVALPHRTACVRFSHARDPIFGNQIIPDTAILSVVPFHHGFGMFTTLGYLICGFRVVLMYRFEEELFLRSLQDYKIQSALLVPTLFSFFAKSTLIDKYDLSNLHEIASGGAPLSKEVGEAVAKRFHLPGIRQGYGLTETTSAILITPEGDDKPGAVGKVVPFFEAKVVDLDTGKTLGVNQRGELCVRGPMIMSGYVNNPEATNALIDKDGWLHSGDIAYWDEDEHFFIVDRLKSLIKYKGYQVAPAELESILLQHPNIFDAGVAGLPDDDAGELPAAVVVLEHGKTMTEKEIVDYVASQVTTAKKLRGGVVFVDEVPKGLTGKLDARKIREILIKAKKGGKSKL

C[C@@H]1[C@H](C)CC[C@@]2(C(=O)O)CC[C@]3(C)C(=CC[C@H]4[C@@]5(C)CC[C@@H](O)C(C)(C)[C@@H]5CC[C@@]43C)[C@@H]12
inactive: outcome [1] | activity change, negative = inhibition [2] -17.6% | outcome [3] | Potency [4] > 20.6 µM | Potency [5] > 20.6 µM | outcome [6] | activity change, negative = inhibition [7] -4.31% | Potency [8]
-11%: max response [7, 14]
-6.67%: max response [7, 13]

COc1cc(OC)c2c(c1Cl)O[C@@]1(C2=O)[C@H](C)CC(=O)C[C@@H]1OC
inactive: outcome [1] | activity change, negative = inhibition [2] -1.63% | outcome [3] | Potency [4] > 20.6 µM | Potency [5] > 20.6 µM | Potency [9] | activity change, negative = inhibition [7] -1.85% | Potency [8]
-15.1%: max response [7, 14]
-13.8%: max response [7, 13]

CN[C@@H]1[C@H](O[C@H]2[C@@H](O[C@@H]3[C@@H](O)[C@@H](O)[C@@H](N=C(N)N)[C@@H](O)[C@@H]3N=C(N)N)O[C@@H](C)[C@]2(O)CO)O[C@H](CO)[C@@H](O)[C@@H]1O
-12.5%: max response [7, 14]
inactive: outcome [1] | activity change, negative = inhibition [2] 1.68% | outcome [3] | Potency [4] > 20.6 µM | Potency [5] > 20.6 µM | Potency [9] | outcome [6] | activity change, negative = inhibition [7] -1.28% | Potency [8]
-9.77%: max response [7, 13]

O=c1cc(-c2ccc(O)cc2)oc2c([C@H]3O[C@@H](CO)[C@@H](O)[C@@H](O)[C@@H]3O)c(O)cc(O)c12
inactive: outcome [1] | activity change, negative = inhibition [2] 2.91% | outcome [3] | Potency [4] > 20.6 µM | Potency [5] > 20.6 µM | Potency [9] | outcome [6] | activity change, negative = inhibition [7] -1.45% | Potency [8]
1.02%: max response [7, 14]
-1.3%: max response [7, 13]

C[C@@H]1[C@H](C)CC[C@@]2(C(=O)O[C@H]3O[C@@H](CO[C@H]4O[C@@H](CO)[C@@H](O[C@H]5O[C@@H](C)[C@@H](O)[C@@H](O)[C@@H]5O)[C@@H](O)[C@@H]4O)[C@@H](O)[C@@H](O)[C@@H]3O)CC[C@]3(C)C(=CC[C@H]4[C@@]5(C)C[C@@H](O)[C@@H](O)[C@](C)(CO)[C@@H]5CC[C@@]43C)[C@@H]12
inactive: outcome [1] | activity change, negative = inhibition [2] -1.63% | outcome [3] | Potency [4] > 20.6 µM | Potency [5] > 20.6 µM | Potency [9] | outcome [6] | activity change, negative = inhibition [7] -3.24% | Potency [8]
-4%: max response [7, 13]
-10.2%: max response [7, 14]

C[C@@H]1C[C@H]2[C@@H]3C[C@H](F)C4=CC(=O)C=C[C@@]4(C)[C@]3(F)[C@H](O)C[C@]2(C)[C@@]1(O)C(=O)CO
-3.99%: max response [7, 14]
0.642%: max response [7, 13]
inactive: outcome [1] | activity change, negative = inhibition [2] 2.6% | outcome [3] | Potency [9] | activity change, negative = inhibition [7] -2.8% | Potency [8] | Potency [10] | outcome [11] | activity, negative = inhibition ([12]; parasite line A) 7.34% | activity, negative = inhibition ([12]; parasite line B) -3.91% | Potency (C2A) | Potency (CP191) | Potency (CP247) | Potency (CP250) | Potency (CP256) | Potency (FAB9) | Potency (JCK) | Potency (PC49)
